In ChEMBL document CHEMBL4513140, “CO-ADD screening of Lancaster University (UK) compounds” (2021) one finds Inhibition data, which are given here for 4 compounds.

SMILES strings stand for the structures. Entries with a potency or affinity are not part of this list.

One assay has as its system Klebsiella pneumoniae. The conditions noted are these: Concentration 32 ug.mL-1; ASSAY_TEST Inhibition of Bacterial Growth; detection method Absorption (OD600); MEDIA CAMHB; plate type 384well; NBS; CORNING #3640; time 18 hr.
The test system of another assay is Candida albicans. The conditions noted are these: 32 ug/mL.
A further assay relates to Cryptococcus neoformans. As to conditions: Concentration 32 ug.mL-1; ASSAY_TEST Inhibition of Fungal Growth; detection method Resazurin; Absorption (OD600-OD570); plate type 384well; NBS; CORNING #3640.

As to `CC(=O)c1cc(C(C)=O)cc(C(C)=O)c1`, the Inhibition is 7.55% in the assay on Klebsiella pneumoniae, 2.92% in the assay with Candida albicans and -57.45% in the assay on Cryptococcus neoformans.

In the case of `COC(=O)c1ccc(S)cc1`, the Inhibition was -1.57% in the assay on Klebsiella pneumoniae, 2.97% in the assay with Candida albicans and -49.69% with Cryptococcus neoformans.

As for `CC(=NN)c1cc(/C(C)=N/N)cc(/C(C)=N/N)c1`, the Inhibition is 4.02% in the assay with Klebsiella pneumoniae, 5.62% with Candida albicans and -41.95% with Cryptococcus neoformans.

Turning to `c1ccc2nc3c4cccnc4c4ncccc4c3nc2c1`, the Inhibition was 2.4% in the assay on Klebsiella pneumoniae, 9.1% with Candida albicans and -49.42% in the assay on Cryptococcus neoformans.
